The values below come from PubChem BioAssay (EPA / NIEHS).

In test [1] the target is Transcription factor E2F1 (Homo sapiens) (UniProt Q01094). Nature of the test: ATG_E2F_CIS: Attagene CIS-FACTORIAL HepG2 Assay for human E2F Transcription Factor 1 (AID 2282935). As to conditions: HepG2 Attagene cis-reporter, E2F reporter RNA transcripts; actives raise or lower the signal. In a few lines: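 First, HepG2 cells were transfected with reporter transcription units. Next, they were dosed for 24 h. Then RNA was isolated, converted to cDNA, PCR-amplified, FAM-labeled, HpaI-digested and analyzed by capillary electrophoresis.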
Transcription factor E2F1 (Homo sapiens), sequence (Q01094 whole entry, looked up): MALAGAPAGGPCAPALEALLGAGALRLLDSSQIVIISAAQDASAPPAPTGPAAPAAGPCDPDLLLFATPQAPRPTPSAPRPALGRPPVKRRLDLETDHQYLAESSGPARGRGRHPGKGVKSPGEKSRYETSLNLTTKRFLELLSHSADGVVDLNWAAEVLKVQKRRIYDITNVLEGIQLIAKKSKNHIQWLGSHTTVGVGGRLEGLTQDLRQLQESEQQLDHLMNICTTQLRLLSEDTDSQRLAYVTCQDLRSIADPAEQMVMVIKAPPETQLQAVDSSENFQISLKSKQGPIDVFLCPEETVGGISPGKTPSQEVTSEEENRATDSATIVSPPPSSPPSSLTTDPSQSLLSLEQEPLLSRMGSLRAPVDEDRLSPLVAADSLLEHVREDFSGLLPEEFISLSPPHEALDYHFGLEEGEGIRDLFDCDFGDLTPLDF

Test [2] in a line: ATG_E_Box_CIS: Attagene CIS-FACTORIAL HepG2 Assay for human Enhancer Box (E-box) (AID 2282936). As to conditions: HepG2 E-box cis-reporter transcription, actives raise or lower the signal. Summed up: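 Endogenous transcription factor activity was sensed in human HepG2 liver cells through transfected cis-promoter reporter units. After 24 h of dosing, total RNA was reverse-transcribed and reporter cDNA resolved by capillary electrophoresis.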

Test [3] is described as follows: ATG_M_61_CIS: Attagene CIS-FACTORIAL HepG2 Assay for M61 Transcription Factor (Internal Marker) (AID 2282937). As to conditions: HepG2 Attagene CIS-FACTORIAL M61 internal marker reporter; actives raise or lower the signal. In a few lines: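 Endogenous transcription factor activity in HepG2 is read through transiently transfected cis-element reporter units. After 24 h dosing, RNA undergoes reverse transcription, PCR and primer extension with 6-FAM before capillary electrophoresis; DMSO-referenced bidirectional fit.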

Test [4] in a line: ATG_EGR_CIS: Attagene CIS-FACTORIAL HepG2 Assay for human Early Growth Response 1 (EGR1) (AID 2282938). The settings on record: HepG2 Attagene CIS-FACTORIAL EGR reporter mRNA; actives raise or lower the signal. In a few lines:
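Activity is taken as induction or loss of reporter mRNA versus DMSO, fitted bidirectionally. Transcripts from cis-regulated reporter units in transiently transfected HepG2 were measured after 24 h by RT-PCR with capillary electrophoresis.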

A short description of test [5]: ATG_M_19_CIS: Attagene CIS-FACTORIAL HepG2 Assay for M19 Transcription Factor (Internal Marker) (AID 2282939). As to conditions: HepG2 Attagene CIS-FACTORIAL M19 internal marker reporter; actives raise or lower the signal. In a few lines:
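Internal marker readout, fitted in both directions against DMSO, from HepG2 cells carrying transfected cis-element reporter constructs; RT-PCR and capillary electrophoresis of reporter mRNA after 24 h exposure.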

Test [6] can be described thus: ATG_ERE_CIS: Attagene CIS-FACTORIAL HepG2 Assay for Estrogen Response Element (ERE) (AID 2282940). The settings on record: HepG2 ERE cis-reporter, Attagene RNA transcript; actives raise or lower the signal. In a few lines: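 After 24 h compound treatment, RNA from transfected HepG2 cells was reverse-transcribed, reporter cDNA PCR-amplified, FAM-labelled, HpaI-cut and resolved by capillary electrophoresis. ERE-driven cis reporter transcripts reflect endogenous factors; gain or loss scored against DMSO.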

Test [7] is described as follows: ATG_Ets_CIS: Attagene CIS-FACTORIAL HepG2 Assay for human Erythroblast Transformation Specific (ETS) (AID 2282941). As to conditions: HepG2 ETS cis-reporter transcription, actives raise or lower the signal. Summed up:
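Multiplexed reporter transcript profiling: HepG2, 24 h treatment, total RNA to cDNA, PCR, 6-FAM labelling, HpaI cut, capillary electrophoresis. Gain- or loss-of-signal fitted against DMSO.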

Test [8] concerns the target Hepatocyte nuclear factor 3-beta (Homo sapiens) (UniProt Q9Y261). Nature of the test: ATG_FoxA2_CIS: Attagene CIS-FACTORIAL HepG2 Assay for human Forkhead box A2 (FOXA2) (AID 2282942). The settings on record: HepG2 cis-reporter transcription factor activity, 24 h; actives raise or lower the signal. Summed up:
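Reporter transcript induction is measured by fluorescence after capillary electrophoresis of RT-PCR products from HepG2 cells exposed 24 h. Cis-regulated reporter units report endogenous factor activity; curves fitted both directions against DMSO.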

A short description of test [9]: ATG_FoxO_CIS: Attagene CIS-FACTORIAL HepG2 Assay for human Forkhead box O (FoxO) (AID 2282943). The settings on record: HepG2 Attagene cis-reporter, FoxO element, mRNA; actives raise or lower the signal. Summed up:
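Values reflect reporter mRNA induction or loss in HepG2 cells 24 h post-dosing, fitted bidirectionally with DMSO as negative control and baseline. Detection used RT-PCR and fluorescence capillary electrophoresis.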

Test [10] is described as follows: ATG_GATA_CIS: Attagene CIS-FACTORIAL HepG2 Assay for human GATA Binding Protein (AID 2282944). The settings on record: HepG2 GATA cis-element reporter, Attagene multiplex mRNA; actives raise or lower the signal. Summed up: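 Reporter transcripts from a GATA cis-regulated unit, among multiplexed reporters in transfected HepG2 cells, were measured by RT-PCR with capillary electrophoresis after 24 h dosing. Induction or loss scored relative to DMSO.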

Test [11] is described as follows: ATG_GLI_CIS: Attagene CIS-FACTORIAL HepG2 Assay for human Zinc Finger Protein GLI1 (AID 2282945). As to conditions: HepG2, Attagene cis-factorial reporter mRNA, GLI element; actives raise or lower the signal. Summed up: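 HepG2 cells transiently transfected with cis-promoter multiplexed reporter units report endogenous transcription factor activity. After 24 h chemical exposure, reporter mRNA was quantified by RT-PCR, 6-FAM labelling, HpaI digestion and capillary electrophoresis, with bidirectional fitting against DMSO.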

In test [12] the target is Bile acid receptor (Homo sapiens) (UniProt Q96RI1). Kind of test: ATG_IR1_CIS: Attagene CIS-FACTORIAL HepG2 Assay for human Nuclear Receptor Subfamily 1 Group H Member 4 (NR1H4), IR1 submotif (AID 2282946). As to conditions: IR1 reporter transcription, actives raise or lower the signal. In a few lines: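 Readout: reporter transcript levels by RT-PCR with fluorescent capillary electrophoresis, from HepG2 cells transiently transfected with multiplexed cis-regulated reporters and dosed 24 h. Gain- or loss-of-signal fitted versus DMSO negative control.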
Bile acid receptor (Homo sapiens), sequence (Q96RI1 whole entry, looked up): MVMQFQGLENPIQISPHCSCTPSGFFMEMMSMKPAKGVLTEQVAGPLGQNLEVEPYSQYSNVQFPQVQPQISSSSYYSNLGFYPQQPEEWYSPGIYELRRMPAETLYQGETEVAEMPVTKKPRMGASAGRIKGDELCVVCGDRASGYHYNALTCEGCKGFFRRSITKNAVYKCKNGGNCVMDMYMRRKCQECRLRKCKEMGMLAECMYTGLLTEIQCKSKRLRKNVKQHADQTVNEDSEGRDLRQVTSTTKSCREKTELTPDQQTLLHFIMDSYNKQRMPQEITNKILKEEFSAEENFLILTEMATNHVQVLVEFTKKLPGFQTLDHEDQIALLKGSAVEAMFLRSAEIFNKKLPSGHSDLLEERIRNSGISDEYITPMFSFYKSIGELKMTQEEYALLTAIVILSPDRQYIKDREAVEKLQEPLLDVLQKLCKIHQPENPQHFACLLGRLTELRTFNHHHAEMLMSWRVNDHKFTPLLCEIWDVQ

A short description of test [13]: ATG_GRE_CIS: Attagene CIS-FACTORIAL HepG2 Assay for human Glucocorticoid Response Elements (GRE) (AID 2282947). As to conditions: HepG2 GRE cis-reporter, Attagene multiplex mRNA; actives raise or lower the signal. Summed up: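 Cells (HepG2) bearing transfected cis-promoter reporter transcription units were treated with chemical for 24 hours. Reporter mRNA was measured via RT-PCR with capillary electrophoresis, and activity was fitted in both directions relative to DMSO.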

The nature of test [14]: ATG_ISRE_CIS: Attagene CIS-FACTORIAL HepG2 Assay for human Interferon Regulatory Factor 1 (IRF1) binding to an Interferon-Stimulated Response Element (ISRE) (AID 2282948). As to conditions: HepG2 ISRE cis-reporter (Attagene), mRNA transcription readout; actives raise or lower the signal. Summed up: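 Signal reflects induction or loss of ISRE-linked reporter mRNA in transiently transfected HepG2 cells after a 24 h treatment, detected by fluorescent RT-PCR fragments on capillary electrophoresis and normalised to DMSO.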

Test [15] is described as follows: ATG_M_32_CIS: Attagene CIS-FACTORIAL HepG2 Assay for M32 Transcription Factor (Internal Marker) (AID 2282949).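 Note: background control marker of the multiplexed CIS panel rather than a real target.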 The settings on record: HepG2 Attagene cis-factorial M32 reporter, mRNA; actives raise or lower the signal. In a few lines: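 HepG2 human liver cells transiently transfected with cis-promoter-driven multiple reporter transcription units, dosed 24 h. Reporter mRNA quantified by RT-PCR, FAM-labelled primer extension, HpaI digest and capillary electrophoresis; bidirectional fit versus DMSO baseline.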

Test [16] is described as follows: ATG_M_06_CIS: Attagene CIS-FACTORIAL HepG2 Assay for M06 Transcription Factor (Internal Marker) (AID 2282950). The settings on record: HepG2 Attagene CIS-FACTORIAL M06 internal marker reporter; actives raise or lower the signal. In a few lines:
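Serves as a background control readout. Transfected HepG2 exposed to compounds for 24 h, then reporter transcripts quantified by fluorescent RT-PCR and capillary electrophoresis. Both directions fitted against DMSO baseline.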

Test [17] concerns the target Hypoxia-inducible factor 1-alpha (Homo sapiens) (UniProt Q16665). Nature of the test: ATG_HIF1a_CIS: Attagene CIS-FACTORIAL HepG2 Assay for human Hypoxia Inducible Factor 1 (HIF1A) (AID 2282951). The settings on record: HepG2 Attagene cis-factorial HIF1a reporter transcription; actives raise or lower the signal. In a few lines: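 Fluorescence intensity of capillary-separated, 6-FAM-labelled reporter amplicons gives mRNA induction in HepG2 cells carrying transfected cis-promoter reporter units; cells exposed 24 h, responses fitted up or down from DMSO.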

Test [18] addresses Hepatocyte nuclear factor 6 (Homo sapiens) (UniProt Q9UBC0). Kind of test: ATG_HNF6_CIS: Attagene CIS-FACTORIAL HepG2 Assay for human Hepatocyte Nuclear Factor 6 (HNF6) (AID 2282952). The settings on record: HepG2 Attagene cis-factorial HNF6 reporter transcription; actives raise or lower the signal. In a few lines:
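Endogenous factor activity read in transiently transfected HepG2 via promoter-regulated reporter transcripts. RNA harvested 24 h post-dosing, reverse-transcribed, PCR-amplified, FAM-labelled, HpaI-digested and resolved by capillary electrophoresis; fitted in both directions against DMSO.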

Test [19] addresses Heat shock factor protein 1 (Homo sapiens) (UniProt Q00613). Nature of the test: ATG_HSE_CIS: Attagene CIS-FACTORIAL HepG2 Assay for human Heat Shock Transcription Factor 1 (HSE) (AID 2282953). The settings on record: HepG2 HSE cis-reporter, Attagene RNA transcription; actives raise or lower the signal. Summed up:
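Endogenous transcription factor activity in transiently transfected HepG2, read as reporter mRNA by RT-PCR with fluorescent capillary electrophoresis after 24 h. Gain or loss of signal fitted versus DMSO baseline.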

A short description of test [20]: ATG_MRE_CIS: Attagene CIS-FACTORIAL HepG2 Assay for human Metal Responsive Element (MRE) (AID 2282954). The settings on record: HepG2 MRE cis-reporter transcription, Attagene multiplex; actives raise or lower the signal. Summed up:
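Cells were transfected with cis-promoter reporter transcription units, then dosed for 24 h. RNA was reverse-transcribed, amplified, fluorescently labelled and resolved by capillary electrophoresis, and activity was fitted in both directions relative to DMSO.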

Activity calls are given as the source filed them. Rule for the calls: active = hit-call score of the fitted dose curve at least 0.9, where 1 is the maximum; inactive = score below 0.9.

Hepatocyte nuclear factor 3-beta (Homo sapiens), sequence (Q9Y261 whole entry, looked up): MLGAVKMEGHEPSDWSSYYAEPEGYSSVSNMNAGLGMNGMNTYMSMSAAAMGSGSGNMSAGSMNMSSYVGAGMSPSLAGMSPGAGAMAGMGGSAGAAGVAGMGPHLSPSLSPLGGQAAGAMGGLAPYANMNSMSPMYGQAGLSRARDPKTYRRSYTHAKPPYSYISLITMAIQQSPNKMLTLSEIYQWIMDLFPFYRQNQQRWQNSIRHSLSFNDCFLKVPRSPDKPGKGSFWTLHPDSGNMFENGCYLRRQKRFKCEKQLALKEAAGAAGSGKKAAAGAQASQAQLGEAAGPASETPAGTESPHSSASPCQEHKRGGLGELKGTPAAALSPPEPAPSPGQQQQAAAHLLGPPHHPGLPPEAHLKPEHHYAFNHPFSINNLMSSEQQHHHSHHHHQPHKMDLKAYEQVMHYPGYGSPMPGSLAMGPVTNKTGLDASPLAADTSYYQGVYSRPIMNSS
Hypoxia-inducible factor 1-alpha (Homo sapiens), sequence (Q16665 whole entry, looked up): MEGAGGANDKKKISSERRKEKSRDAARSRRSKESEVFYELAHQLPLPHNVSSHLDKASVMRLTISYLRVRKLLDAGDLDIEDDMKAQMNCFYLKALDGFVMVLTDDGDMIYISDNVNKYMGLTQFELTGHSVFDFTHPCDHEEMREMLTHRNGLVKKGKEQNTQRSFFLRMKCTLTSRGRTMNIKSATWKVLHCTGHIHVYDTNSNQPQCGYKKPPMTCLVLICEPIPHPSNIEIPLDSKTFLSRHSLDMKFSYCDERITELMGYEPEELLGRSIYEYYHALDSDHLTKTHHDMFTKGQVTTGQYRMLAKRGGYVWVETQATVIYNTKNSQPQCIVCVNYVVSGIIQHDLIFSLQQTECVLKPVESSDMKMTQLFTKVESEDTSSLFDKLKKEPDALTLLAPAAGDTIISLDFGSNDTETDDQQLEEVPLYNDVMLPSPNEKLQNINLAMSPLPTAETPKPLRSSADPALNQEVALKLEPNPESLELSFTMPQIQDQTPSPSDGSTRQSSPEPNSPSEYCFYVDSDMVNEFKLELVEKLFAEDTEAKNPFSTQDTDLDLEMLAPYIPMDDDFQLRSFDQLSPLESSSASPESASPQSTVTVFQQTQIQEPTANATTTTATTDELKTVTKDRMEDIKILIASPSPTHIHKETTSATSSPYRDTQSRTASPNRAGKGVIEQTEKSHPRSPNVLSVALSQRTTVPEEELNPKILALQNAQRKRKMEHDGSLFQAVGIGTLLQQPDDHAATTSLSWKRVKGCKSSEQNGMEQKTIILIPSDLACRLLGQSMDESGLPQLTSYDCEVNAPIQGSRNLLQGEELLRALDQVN
Hepatocyte nuclear factor 6 (Homo sapiens), sequence (Q9UBC0 whole entry, looked up): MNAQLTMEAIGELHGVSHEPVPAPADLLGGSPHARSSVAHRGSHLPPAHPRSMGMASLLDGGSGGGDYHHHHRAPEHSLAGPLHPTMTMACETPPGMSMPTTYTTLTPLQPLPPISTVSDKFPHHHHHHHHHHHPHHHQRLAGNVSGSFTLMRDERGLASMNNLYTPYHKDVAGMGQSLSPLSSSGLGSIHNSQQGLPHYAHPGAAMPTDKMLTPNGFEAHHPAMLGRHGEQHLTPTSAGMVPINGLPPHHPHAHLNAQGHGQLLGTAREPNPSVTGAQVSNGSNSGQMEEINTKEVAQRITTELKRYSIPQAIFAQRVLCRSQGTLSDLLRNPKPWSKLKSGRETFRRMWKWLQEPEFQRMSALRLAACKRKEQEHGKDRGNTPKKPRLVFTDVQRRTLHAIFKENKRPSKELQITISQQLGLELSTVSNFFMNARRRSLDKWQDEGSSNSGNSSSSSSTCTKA
Heat shock factor protein 1 (Homo sapiens), sequence (Q00613 whole entry, looked up): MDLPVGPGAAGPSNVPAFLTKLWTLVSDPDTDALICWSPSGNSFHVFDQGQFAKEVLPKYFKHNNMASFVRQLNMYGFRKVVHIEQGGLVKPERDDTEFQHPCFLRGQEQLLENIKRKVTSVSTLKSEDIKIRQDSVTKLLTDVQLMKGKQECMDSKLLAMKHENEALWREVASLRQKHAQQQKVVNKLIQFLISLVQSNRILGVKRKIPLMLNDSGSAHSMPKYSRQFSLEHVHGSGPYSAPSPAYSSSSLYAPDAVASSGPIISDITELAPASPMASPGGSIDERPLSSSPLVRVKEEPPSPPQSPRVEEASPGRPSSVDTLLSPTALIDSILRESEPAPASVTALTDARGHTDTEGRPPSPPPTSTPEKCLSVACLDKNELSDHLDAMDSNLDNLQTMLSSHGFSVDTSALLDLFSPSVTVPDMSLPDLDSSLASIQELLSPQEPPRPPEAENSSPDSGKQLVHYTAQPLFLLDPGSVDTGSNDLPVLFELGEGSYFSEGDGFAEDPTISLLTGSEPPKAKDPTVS

Broadly, the AC50 is the concentration giving half of the maximal activity seen. On to `CO/N=C(/C1=NOCCO1)c1ccccc1Oc1ncnc(Oc2ccccc2Cl)c1F`, for which the outcome in test [1], in [2], in test [3], in [5], in [6] and in test [7] was inactive. Moreover, the call in test [8], in test [9], in test [10], in test [11], in test [12] and in [13] was inactive. Moreover, the compound was called inactive in test [15], in test [16], in test [17] and in test [18]. Besides, the concentration at half-maximal activity (AC50) in test [4] was 2.61 µM (active); in test [14] it was 4.82 µM (active); in test [19], 17.8 µM (active); in [20], 8.64 µM (active).
With `CN=C=S`, the outcome in test [1], in [2], in [3], in [4], in test [5] and in [6] was inactive. Also, the compound was classed as inactive in test [7], in test [8], in [9], in test [10], in test [11] and in [12]. Further, the outcome in [14], in test [15], in test [16], in test [17], in test [18] and in test [19] was inactive. Further, in [20], the AC50 was 26.1 µM (active).
For the compound `COCc1cnc(C2=NC(C)(C(C)C)C(=O)N2)c(C(=O)O)c1` (centres undefined), the result in test [1], in [2], in test [3], in test [4], in [5] and in test [6] was inactive. Further, the outcome in test [7], in test [8], in test [9], in test [10], in test [11] and in test [12] was inactive. Further, the call in test [13], in test [14], in [15], in [16], in test [17] and in test [18] was inactive. Also, the compound was classed as inactive in [19] and in test [20].
